Screening results from PubChem BioAssay.
In the library only some 4% were active in any assay of this set; here they are far more common.
Wnt bcat act – activates Wnt/beta-catenin signaling in a reporter cell assay | activator, plate reader | activation, % at 9.35 µM | 300,000 compounds, 1.2% hits; in the data active = activation above about 30%, passing the limit was not always enough;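 note: 0% = neutral control wells and 100% = positive control wells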
PAX8 reporter – PAX8 transcriptional activity inhibition | 360,000 compounds, 1.2% hits | inhibition, % at 12.6 µM | RMG-I TPO-luciferase reporter, SteadyGlo, 24 h;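 active = mean replicate inhibition at least 60% with every replicate also reaching 60%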;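 note: luciferase light reporting Pax8 driven TPO promoter activity; plate controls were median of neutral control wells for no effect and mitoxantrone controls for full effect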
TRPM1 prom inh – reduces MITF-dependent TRPM1 promoter luciferase signal; SK-MEL-5 TRPM1 promoter luciferase, 24 h; inhibition, % at 12.5 µM; 330,000 compounds, 0.83% hits; AID 488899;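 active = mean inhibition across replicates of 60% or more, whatever share of single replicates reaches that level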
esBAF inh – blocks esBAF chromatin remodeling in mouse ES cells; 350,000 compounds, 2% hits; Bmi1-luciferase knock-in reporter, 24 h; 100% = twice the neutral-well signal; reporter increase, % at 12.5 µM; AID 602393; in the data active = activation above about 40%;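 note: 0% = median of the plate's neutral control wells and 100% = double that signal; a rise in the Bmi1 reporter signal indicates esBAF inhibition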
EWS-Fli inh – EWS/Fli transcriptional activity inhibition. inhibition, % at 12.6 µM. 350,000 compounds, 0.67% hits. AID 651661. A673 NR0B1-luciferase reporter, viability-normalised;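 active = mean inhibition of at least 50% after viability correction, with every replicate also passing that limit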;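 note: firefly luciferase signal divided by Alamar Blue viability fluorescence both relative to DMSO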
MITF act – MITF TRPM1 promoter activation in melanoma cells | SK-MEL-5 TRPM1-promoter luciferase, 24 h; % of positive control, neutral wells = 0 | 300,000 compounds, 0.75% hits | activation, % at 12.5 µM | AID 588334;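 active = mean activation of at least 80% with every replicate also reaching 80%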;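 note: 0% = neutral control wells and 100% = parthenolide positive control wells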
DNA binding – DNA binding small molecules; shares compounds with EWS-Fli inh; AC35, µM (highest dose often 68 µM), for the others: at the top dose activity change, negative = DNA binding; salmon sperm DNA acridine orange fluorescence polarization; AID 720586; 640 compounds, 2% hits;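 active = fitted curve reaches a 35% signal fall AC35 below twice the sample's top valid tested dose, actives reach about 48 µM in these data; inactive = the rest, including activity in the rising direction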;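 note: lower polarization ratio signals compound binding to DNA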
* = called active by the depositor; ? = inconclusive; . = no result shown.

SMILES | Wnt bcat act | PAX8 reporter | TRPM1 prom inh | esBAF inh | EWS-Fli inh | MITF act | DNA binding
COc1ccc(NC(=O)Nc2ccc3c(c2)C(=O)N([C@H](C)CO)C[C@H](C)[C@H](CN(C)C(=O)Nc2c(C)noc2C)O3)cc1 | . | . | . | 1 | -3 | . | .
CC(C)c1ncc(C(O)c2ccccc2)n1C (stereo not drawn) | ? | 4 | -4 | 4 | 10 | . | .
Cc1nc(N)nc(N)c1CCCc1ccc(Cl)c(Cl)c1 | -8 | 28 | 19 | . | 75* | . | -19%
CC(C)N1C/C(=C/c2cccnc2)C(=O)/C(=C/c2cccnc2)C1 | 5 | -5 | 90* | . | 69* | -90 | -11%
Cc1cc(C)n2nc(SCC(=O)Nc3ccccc3)nc2n1 | 1 | 2 | 3 | -8 | 0 | 0 | .
C[C@@H]1CN([C@@H](C)CO)C(=O)c2cccc(NS(=O)(=O)c3ccc(Cl)cc3)c2O[C@@H]1CN(C)Cc1ccc(C(=O)Nc2ccccc2N)cc1 | . | . | . | -25 | 53* | . | -13%
CCCn1c(C)cc(C(=O)CN2C(=O)c3ccccc3S2(=O)=O)c1C | -14 | 96* | . | -83 | 82* | . | -2%
CCc1noc(C)c1C(=O)OCC(=O)NCc1ccccc1 | 2 | -15 | 5 | -3 | -2 | 0 | .
O=C(C[C@H]1CC[C@@H]2[C@H](COC[C@@H](O)CN2Cc2ccccc2F)O1)NC1CCC1 | . | 3 | . | 0 | -2 | . | .
C[C@H]1CN([C@@H](C)CO)C(=O)c2cc(NS(=O)(=O)c3ccc(Cl)cc3)ccc2O[C@H]1CN(C)Cc1ccc(C(=O)Nc2ccccc2N)cc1 | . | 4 | . | -34 | 61* | . | -12%
COc1ccc(CCN2C(=S)N(C)C(=O)C2CC(=O)Nc2ccc(OC)cc2)cc1 (stereo not drawn) | -6 | 0 | -18 | -2 | 7 | 18 | .
CCCNC(=O)N(C)C[C@@H]1Oc2cc(-c3ccc(C)cc3)ccc2S(=O)(=O)N([C@H](C)CO)C[C@H]1C | . | . | . | 3 | 7 | . | .
CN(C)C(=O)c1ccc(-c2ccccc2[C@@H]2[C@@H](CO)N(C(=O)C3CC3)[C@H]2C#N)cc1 | . | . | . | . | 61* | . | -4%
CC1CCc2c(sc3ncn(Cc4ccc(C(=O)O)cc4)c(=O)c23)C1 (stereo not drawn) | -2 | -43 | -13 | 12 | -2 | 12 | .
COCCn1c(C(C)C)nc2oc3ccccc3c(=O)c2c1=O | 0 | . | -4 | -3 | . | 5 | .
COc1ccc(S(=O)(=O)Nc2ccc3c(c2)C(=O)N([C@H](C)CO)C[C@@H](C)[C@@H](CN(C)CC2CCCCC2)OCCCC[C@H](C)O3)cc1 | . | 17 | . | 0 | 56* | . | -12%
Cc1occc1-c1n[nH]c(=S)n1C | -5 | 6 | 4 | . | 75* | -1 | -7%
COC(=O)Cc1[nH]n(-c2nc3ccccc3s2)c(=O)c1C(C)=Nc1ccc(C)cc1 | -2 | -29 | 97* | . | 77* | -96 | 4%
O=C(NCc1ccccc1)c1noc2c1CCCC2 | . | . | -13 | 23 | . | 10 | .
C/C(=N\N(c1ccccc1)c1ccccc1)c1ccco1 | -1 | 6 | -12 | -2 | 58* | 13 | 0%
CCCCCCCN(c1ccccc1)[C@@H]1C[C@H]2CCCC(=O)N3CC[C@@H](C1)[C@@H]23 | -21 | 56 | 13 | 1 | 62* | -15 | 3%
O=C(Nc1ccc(NC(=O)c2cc3ccccc3o2)cc1)c1ccc2c(c1)OCCO2 | -3 | -1 | 55 | . | 58* | -54 | -2%
CC(=O)ON=C1C=CC(=C(C#N)c2ccccc2)C=C1 | -2 | 71* | . | -57 | 56* | . | 0%
